The nature of assay [1]: qHTS for Inhibitors of the Aldehyde Dehydrogenase Family (ALDH1A2, ALDH1A3, ALDH2, ALDH3A1) (AID 2061307). Further: nearly all actives have a fitted effect of over 50% in size. On Potency: test system not described further here; potency means the concentration at half of the fitted maximal effect. On activity change, negative = inhibition: on the % scale 0 is the no-effect control and ±100 the full control effect. Background: qHTS replaces the single test concentration by a dilution series.
Assay [2] addresses Aldehyde dehydrogenase, mitochondrial (Homo sapiens) (UniProt P05091). The assay is described as follows: qHTS for Inhibitors of the Aldehyde Dehydrogenase Family (ALDH2) Primary screen (AID 2061308).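 Further: plate controls were vehicle for no effect and reference inhibitor for full effect; nearly all actives have a fitted effect of over 55% in size.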
In assay [3] the target is Retinaldehyde dehydrogenase 3 (Homo sapiens) (UniProt P47895). The assay is described as follows: qHTS for Inhibitors of the Aldehyde Dehydrogenase Family (ALDH1A3) Confirmatory screens (AID 2061311). Further: nearly all actives have a fitted effect of over 60% in size. Further: potency means the concentration at half of the fitted maximal effect. On activity change, negative = inhibition: on the % scale 0 is the no-effect control and ±100 the full control effect.
Assay [4] has the same target. The experiment in a line: qHTS for Inhibitors of the Aldehyde Dehydrogenase Family (ALDH1A3) Primary screen (AID 2061315).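 Further: plate controls were DMSO vehicle for no effect and reference inhibitor for full effect.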
For assay [5], the target named is Retinal dehydrogenase 2 (Homo sapiens) (UniProt O94788). The assay is described as follows: qHTS for Inhibitors of the Aldehyde Dehydrogenase Family (ALDH1A2) Confirmation screens (AID 2061314). Further: nearly all actives have a fitted effect of over 65% in size. Further: potency means the concentration at half of the fitted maximal effect.
Assay [6] can be described thus: BET inhibitor-based combinations targeting novel dependencies in MECOM-rearranged (r) AML: SET-2 cell line (AID 2202231). Further: potency means the concentration at half of the fitted maximal effect; nearly all actives have a fitted effect of over 35% in size. As to conditions: SET-2 AML cells viability, CellTiter-Glo luminescence, 48 h; viability: active compounds read low, concentration not given here. Put shortly:
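Viability of cells (500 per well) is scored by luminescent CellTiter-Glo at 48 hr post-dosing. Eleven-point titrations are normalized to DMSO and empty controls and reduced to AUC values.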
A general note: Cellular ATP, detected with luciferase, serves as a proxy for viable cell number.

The nature of assay [7]: BET inhibitor-based combinations targeting novel dependencies in MECOM-rearranged (r) AML: MV-4-11 cell line (AID 2202233). Further: potency means the concentration at half of the fitted maximal effect; nearly all actives have a fitted effect of over 45% in size. Put shortly: (§1)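 Using pin-tool transfer, drugs were added in 11 doses to cells (500/well), incubated 48 hr, and assessed with CellTiter-Glo. Z-AUC is a mean-centring transformation applied separately to each screened line.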
Assay [8] is described as follows: BET inhibitor-based combinations targeting novel dependencies in MECOM-rearranged (r) AML: HNT-34 cell line (AID 2202234). Further: potency means the concentration at half of the fitted maximal effect; nearly all actives have a fitted effect of over 35% in size. The gist of the method: as §1
Assay [9] deals with Aldehyde dehydrogenase 1A1 (Homo sapiens) (UniProt P00352). The experiment in a line: qHTS for Inhibitors of the Aldehyde Dehydrogenase Family (ALDH1A1) Confirmatory screens (AID 2061316). Further: nearly all actives have a fitted effect of over 65% in size. Further: potency means the concentration at half of the fitted maximal effect. On activity change, negative = inhibition: on the % scale 0 is the no-effect control and ±100 the full control effect.

The record followed here is PubChem BioAssay (NCATS).

Results filed as inconclusive are left out. A number with no mark means an inactive call. Active and inactive are the calls of the source. The call rests on the fitted dose curve; in most records, active means well fitted curve in the direction sought with a large enough effect; inconclusive means small, poorly fitted or top-dose-only effect, or another doubt; inactive means no such curve, though single readings can be large; an effect the other way counts as inactive or inconclusive.

As to `Cc1ccc(NC(=O)CN2C(=O)N/C(=C\c3cccn3-c3ccc(C(=O)O)cc3)C2=O)cc1`, the Potency entry in assay [1], in assay [2], in assay [3] and in [4] was “inactive” each time.

As for `COc1ccc(C2Oc3ccccc3C(=O)N2Cc2ccccc2)cc1COc1ccc(NC(C)=O)cc1` (stereo not given), the Potency in assay [1] was 0.283 µM (active); in assay [5], 7.12 µM (active). Besides, the Potency result in [2] and in assay [4] was “inactive” in each case.

Take `C/C(=C\c1cccc(C(F)(F)F)c1)C1Nc2cccc3cccc(c23)N1`: the Potency result in assay [1], in assay [2] and in assay [4] was “inactive” in each case. Moreover, the Potency in assay [3] was 11.3 µM (active).

Consider `Nc1nccc(-c2c(-c3ccc(F)cc3)ncn2C2CCCCC2)n1`, for which the Potency entry in assay [1], in assay [2], in assay [3] and in assay [4] was “inactive” in each case. In addition, the values for the Potency in assay [6], in assay [7] and in assay [8] were 20.9 µM (active), 16.6 µM (active) and 20.9 µM (active), respectively.

Regarding `CC(=O)Nc1sc2c(c1-c1nc3ccccc3s1)CN(C(C)C)C2`, the Potency result in [1], in [2], in assay [3] and in assay [4] was “inactive” in each case.

Turning to `O=C1Nc2ccccc2/C1=C/c1cccc(C(=O)O)c1`, the figures for the Potency in [1] and in [3] were 2.24 µM (active) and 4 µM (active), respectively. The Potency entry in [2] and in assay [9] was “inactive” each time.

As for `O=C(OCC#CCSc1nnc(-c2cccc3ccccc23)o1)c1ccncc1`, the Potency result in assay [1], in [2], in [4] and in assay [9] was “inactive” in each case. Moreover, the Potency in [3] is 2.01 µM (active).

With `O=c1[nH]c(CN2CCOCC2)nc2sc3c(c12)CCCC3`, the Potency result in assay [1], in [2], in assay [3], in assay [4] and in [9] was “inactive” in each case.

Take `Cc1ccc(OCCn2c3c(c4ccccc42)CN(C(=O)C2CCCCC2)CC3)cc1`: the figures for the Potency in assay [1], in [3] and in [9] were 1.59 µM (active), 11.3 µM (active) and 2.01 µM (active), respectively. In addition, the Potency entry in assay [2] and in [4] was “inactive” throughout.

As for `c1nc(NCC2CC2)c2cc(-c3ccc4c(c3)OCO4)ccc2n1`, the Potency result in assay [1], in assay [2], in assay [3] and in [4] was “inactive” throughout.

For the molecule `NC(=O)C1CCN(c2nc(-c3cc4ccccc4o3)cs2)CC1`, the values for the Potency in assay [1] and in [9] were 2.83 µM (active) and 6.34 µM (active), respectively. Besides, the Potency result in assay [2], in [3] and in [4] was “inactive” each time.

Take `Cc1csc(CN(C)c2ncnc3ccc(-c4ccc5c(c4)OCO5)cc23)n1`: the Potency in assay [1] was 0.201 µM (active); in assay [3], 25.1 µM (active); in [9], 12.7 µM (active). Moreover, the Potency entry in assay [2] and in [4] was “inactive” each time.

In the case of `Cc1cc(-c2nnc3n2CCCCC3)c(C)n1-c1cccc2ccccc12`, the Potency entry in assay [1] and in assay [2] was “inactive” throughout. In addition, the activity change, negative = inhibition in [3] is -18.8% [at 0.022 µM]. Further, in [9], the Potency was 12.7 µM (active).

In the case of `O=C(Nc1nc(-c2ccccc2)cs1)c1ccncc1NS(=O)(=O)c1ccccc1Cl`, the Potency in assay [1] is 22.5 µM (active). The Potency result in [2] and in assay [4] was “inactive” each time.

`CN1CCN(c2ccc(Nc3nn4c(=O)c5ccccc5nc4s3)cc2)CC1`: the Potency entry in assay [1], in [2] and in assay [4] was “inactive” throughout. The Potency in [5] was 14.2 µM (active); in assay [9] it was 12.7 µM (active).

As to `COc1ccc(C2Nc3ccccc3C(=O)N2Cc2ccccc2Cl)cc1COc1ccc(NC(C)=O)cc1` (stereo not given), the Potency in assay [1] was 8.96 µM (active). Besides, the Potency result in [2] and in assay [4] was “inactive” throughout.

With `O=C([C@H](Cc1ccc(O[S+](=O)([O-])c2cccnc2)cc1)N[S+](=O)([O-])c1ccccn1)N1CCN(c2ccccc2)CC1`, the Potency in [1] was 15.8 µM (active); in assay [5], 7.98 µM (active); in assay [9], 5.04 µM (active). Besides, the Potency result in assay [2] and in assay [4] was “inactive” throughout.

For the molecule `Cc1cc(-c2nnc3n2CCCC3)c(C)n1-c1ccccc1`, the Potency result in assay [1], in assay [2], in [5] and in [4] was “inactive” throughout. Besides, in [9], the Potency was 11.3 µM (active).

In the case of `COc1ccc(-c2nc3ccccc3c(=O)n2Cc2ccco2)cc1COc1ccc(NC(C)=O)cc1`, the Potency in assay [1] was 20.1 µM (active); in assay [5], 12.7 µM (active). Besides, the Potency entry in [2] and in [4] was “inactive” throughout.

With `COc1ccc(C2=Nn3c(nnc3-c3cc(OC)ccc3OC)SC2)cc1`, the Potency in assay [1] is 20 µM (active); in assay [9], 14.2 µM (active). Besides, the Potency entry in assay [2], in [5] and in assay [4] was “inactive” each time.

`CN(C)CCCNC(=O)c1ccc(-c2cnc3c(O)cccc3c2)cc1`: the Potency entry in [1], in assay [2], in assay [5] and in assay [4] was “inactive” throughout.

Take `Cc1cc(-c2nnc3n2CCCCC3)c(C)n1-c1ccc(Cl)c(Cl)c1`: the Potency entry in assay [1], in assay [2] and in assay [4] was “inactive” throughout. The Potency in assay [5] was 20.1 µM (active); in [9], 14.2 µM (active).

For `COc1ccc(C2Nc3ccccc3C(=O)N2CCc2ccccc2)cc1COc1ccc(NC(C)=O)cc1` (stereo not given), the Potency in assay [1] is 5.65 µM (active). Moreover, the Potency result in assay [2] and in assay [4] was “inactive” each time.

`FC(F)Oc1ccc(C2=Nn3c(nnc3-c3ccccc3C(F)(F)F)SC2)cc1OCC1CC1`: the Potency in assay [1] is 2.83 µM (active); in [5], 17.9 µM (active). In addition, the Potency result in assay [2], in assay [4] and in assay [9] was “inactive” each time.

With `N#Cc1nc(Nc2ccccc2)nc(NC2CCCCC2)n1`, the Potency in assay [1] is 0.708 µM (active). Also, the Potency entry in assay [2], in assay [5] and in assay [4] was “inactive” each time.

Consider `CN(CC(=O)O)c1ncnc2ccc(-c3ccc4c(c3)OCO4)cc12`, for which the Potency result in assay [1], in [2] and in assay [4] was “inactive” in each case.

With `COc1ccc(C2=Nn3c(nnc3-c3ccccc3OC)SC2)cc1`, the Potency in [1] is 2.01 µM (active). Besides, the Potency entry in [2], in assay [5] and in assay [4] was “inactive” in each case.

Regarding `COc1ccc(C2c3c(ncn(CCN4CCOCC4)c3=N)Oc3ccc4ccccc4c32)cc1OC` (stereo not given), the Potency entry in assay [1], in [2] and in assay [4] was “inactive” throughout.

With `Cc1ccc(N[S+](=O)([O-])c2cc3c(cc2Cl)NC(=O)CO3)cc1Br`, the Potency was 10.1 µM (active) in assay [1] and 14.2 µM (active) in assay [5]. Moreover, the Potency entry in [2] and in assay [4] was “inactive” throughout.
